# Test results reported in PubChem BioAssay AID463173 (ICCB-Longwood Screening Facility, Harvard Medical School, 2010).
# “And” between values parts separate entries of the source, which are not always exact repeats. Equal entries are not always repeated. Screen size: about 52,000 compounds; about 4,300 (8.3%) were called active. Rule as the data show it: active = survival mostly below about 52% (no sharp cut-off); inactive = mostly above about 56%. Shown is part of a subset that was picked to be rich in actives. More than one record can exist for a structure, and the calls need not agree.
# Tested on: DeltatarO mutant
# Assay: S. aureus survival, RN4220 and DeltatarO strains – OD600, teichoic acid synthesis inhibitors, primary screen (AID 463173)
# Conditions: S. aureus RN4220 wild type/DeltatarO growth, OD600, 18 h, stronger effect = lower value, screened at 18.75 µg/mL (by protocol)
row,Compound,survival
1,COc1ccccc1CNC(=O)C1CCN(S(=O)(=O)c2ccc3c(c2)CCCN3C(C)=O)CC1,83% (inactive)
2,COc1ccc(N2CC(C(=O)Nc3ccccc3-c3nc(-c4ccc(C)cc4)no3)CC2=O)cc1 (configuration not stated),54% (active)
3,CCCCNC(=O)CSc1nc2cc3c(cc2c(=O)n1Cc1ccc(C(=O)NCCc2ccc(OC)c(OC)c2)cc1)OCO3,85% (inactive)
4,COc1ccccc1-c1nc2c(c(SCc3ccc(F)cc3Cl)n1)Cc1c(CO)cnc(C)c1O2,69% (inactive)
5,CS(=O)(=O)N(Cc1ccccc1)c1ccc(C(=O)Nc2ccc(Cl)cc2)cc1,145% (inactive)
6,COc1ccc2oc(=O)c(C(=O)NCc3cccnc3)cc2c1,83% (inactive)
7,COc1ccc(-c2onc(C)c2C)cc1S(=O)(=O)N1CCc2ccccc21,6% (active)
8,COc1ccc(CNC(=O)Cn2ncc3c([nH]c4ccccc43)c2=O)cc1,91% (inactive)
9,COc1ccc(Nc2nc3c(S(=O)(=O)c4ccccc4)nnn3c3ccc(Cl)cc23)cc1OC,117% (inactive)
10,Cc1ccc(OCCSc2nnc(-c3cccs3)o2)cc1Cl,45% (active)
11,Clc1ccc(NCCC2=CCCCC2)nn1,84% (inactive)
12,COc1cc2nc(NCCC(C)C)n3nc(-c4ccccc4)nc3c2cc1OC,49% (inactive)
13,Cc1ccccc1OCCCCn1c(CCNC(=O)C(C)(C)C)nc2ccccc21,36% (active)
14,Cc1ccc(C)c(NC(=O)c2cc(S(=O)(=O)NCc3ccccc3)ccc2F)c1,71% (inactive)
15,CCOc1ccc(Nc2c(S(=O)(=O)c3ccc(C)cc3)cnc3cc(OC)c(OC)cc23)cc1,70% (inactive)
16,CC1CCC(NC(=O)CN2CCC(n3nnc4ccccc43)CC2)CC1 (configuration not stated),76% (inactive)
17,O=C(NCCc1ccc(Cl)cc1)c1ccc2c(c1)N(Cc1ccccc1)C(=O)CS2,25% (active)
18,Cc1nn(-c2nc(-c3ccc(F)cc3)cc(C(F)(F)F)n2)c(C)c1Br,-2% (active)
19,CCOc1cc(C#N)c(NC(=O)c2ccc(OC)c(S(=O)(=O)N3CCCC3)c2)cc1OCC,52% (inactive)
20,CCOC(=O)/C(C)=C1\NC(C)(C)Cc2ccccc21,92% (inactive)
21,Cn1c(C(=O)NCc2cccc(Cl)c2)cc2oc3ccccc3c21,85% (inactive)
22,CC(C)Cc1nn2c(=O)cc(COC(=O)c3ccc4c(c3)OCO4)nc2s1,73% (inactive)
23,Cc1ccc(CNC(=O)CCCCn2c(=O)c3ccccc3n(Cc3ccc(Cl)cc3)c2=O)cc1,105% (inactive)
24,CCCCN(CC)CCNC(=O)C1CCCN(S(=O)(=O)c2cccc3nsnc23)C1 (configuration not stated),117% (inactive)

row,Compound,survival
1,CCOc1ccc(S(=O)(=O)NCCc2csc(-c3ccc(Cl)cc3)n2)cc1,91% (inactive)
2,Oc1c(Br)cc(Br)cc1-c1nc2ccccc2s1,126% (inactive)
3,COc1ccc(N2CCN(C(CNC(=O)C(=O)NCc3ccc(C)cc3)c3cccnc3)CC2)cc1 (configuration not stated),61% (inactive)
4,CCc1ccccc1NC(=O)Cn1nnc(C(=O)NCc2cccs2)c1N,94% (inactive)
5,CCc1ccc(Nc2nn(-c3ccc(OC(F)(F)F)cc3)nc2C(C)=O)cc1,92% (inactive)
6,CCOc1ccc(Nc2oc(/C=C/c3cc(OC)c(OC)c(OC)c3)nc2C#N)cc1,58% (inactive)
7,Cc1ccc2cc(CN(Cc3cccnc3)C(=O)c3cccnc3)c(=O)[nH]c2c1,106% (inactive)
8,Cc1cc(NC(=O)CCc2nc3cccnc3n2-c2ccccc2)ccc1Br,31% (active)
9,CCOC(=O)C1=C(CN(CC)Cc2ccccc2)NC(=O)NC1c1ccc(OC)cc1 (configuration not stated),65% (inactive)
10,COc1cc(OC)cc(-n2nnc(-c3nc(-c4ccccc4Cl)no3)c2N)c1,86% (inactive)
11,Cc1noc(-c2ccccc2OCC(=O)Nc2cccc([N+](=O)[O-])c2)n1,60% (inactive)
12,CCOC(=O)c1c(C)n(C(=O)c2ccco2)c(=O)n1C(=O)c1ccco1,73% (inactive)
13,CC(C)Cn1c(N2CCN(C(=O)c3sc4ccccc4c3Cl)CC2)nc2ccccc21,89% (inactive)
14,COc1cc(SC)ccc1C(=O)NCc1ccccc1,95% (inactive)
15,O=C(O)CCCN1CCCC1=O,81% (inactive)
16,CCc1ccccc1NC(=O)c1cc(-c2ccc(Cl)s2)nc2ccccc12,71% (inactive)
17,COc1cc2cc(CN(Cc3ccc4c(c3)OCO4)C(=O)NCc3ccccc3)c(=O)[nH]c2cc1OC,102% (inactive)
18,CN(Cc1ccccc1)S(=O)(=O)c1nnc(NC(=O)c2ccccc2Cl)s1,29% (active)
19,COc1ccc(-c2cc(C(=O)Nc3ccc(C#N)cc3)no2)cc1,46% (inactive)
20,Cc1nc(N2CCCC2)c2c(C(=O)N3CCN(c4ccccc4)CC3)c(C)oc2n1,81% (inactive)
21,N#Cc1nc(/C=C/c2ccc(F)cc2)oc1N1CCCCC1,93% (inactive)
22,CCOC(=O)C(C)Sc1nc(-c2ccccc2)ccc1C#N (configuration not stated),82% (inactive) and -1% (active)
23,Cc1ccc(OCCSc2nc3ccccc3n2CC(=O)N2CCOCC2)c(C)c1,93% (inactive)
